Results from PubChem BioAssay AID1159580 (chemical genetic matrix, 2015).
About 2,000 (36%) of roughly 5,500 compounds were called active. Roughly 18% stayed inconclusive and do not appear here. Cut-off read from the data, not from the text of the source: active = normalized growth mostly below about 0.91 (no sharp cut-off); inconclusive = no clear call, values can overlap the other calls; inactive = mostly above about 0.92. The list shows a part of the results.

Assay: chemical genetic growth profiling, strain panel (AID 1159580);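 note: tested at 20 µM; growth read once vehicle control cultures reached saturation at 30 °C; 1 = growth at the plate median or of vehicle wells; lower values mean less growth of the strain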
Conditions: growth OD

Measured: normalized growth

CCCCCCCCCCCCCCCCCCOCC(O)CO (stereo not drawn)
inactive: S. cerevisiae deletion strains, locus YJR043C, strain POL32, stronger effect = lower value 1.01 | S. cerevisiae deletion strains, locus YJR066W, strain TOR1, stronger effect = lower value 0.965 | S. cerevisiae deletion strains, locus YKL009W, strain mrt4, stronger effect = lower value 1.04 | S. cerevisiae deletion strains, locus YKL068W, stronger effect = lower value 1.01 | S. cerevisiae deletion strains, locus YKL085W, strain MDH1 (second series), stronger effect = lower value 0.986 | S. cerevisiae deletion strains, locus YKL085W, strain MDH1, stronger effect = lower value 0.986 | S. cerevisiae deletion strains, locus YKL160W, strain elf1, stronger effect = lower value 1.01 | S. cerevisiae deletion strains, locus YKR001C, strain vps1, stronger effect = lower value 1.04 | S. cerevisiae deletion strains, locus YKR026C, strain gcn3, stronger effect = lower value 1 | S. cerevisiae deletion strains, locus YKR091W, strain srl3, stronger effect = lower value 0.995 | S. cerevisiae deletion strains, locus YLL001W, strain dnm1, stronger effect = lower value 0.997 | S. cerevisiae deletion strains, locus YLL026W, stronger effect = lower value 0.983 | S. cerevisiae deletion strains, locus YLL041C, strain sdh2, stronger effect = lower value 0.997 | S. cerevisiae deletion strains, locus YLR027C, strain aat2, stronger effect = lower value 0.998 | S. cerevisiae deletion strains, locus YLR039C, strain RIC1, stronger effect = lower value 1.04 | S. cerevisiae deletion strains, locus YLR058C, strain SHM2, stronger effect = lower value 0.999 | S. cerevisiae deletion strains, locus YLR102C, strain apc9, stronger effect = lower value 1.01 | S. cerevisiae deletion strains, locus YLR113W, strain HOG1, stronger effect = lower value 0.995 | S. cerevisiae deletion strains, locus YLR221C, strain rsa3, stronger effect = lower value 1 | S. cerevisiae deletion strains, locus YLR258W, strain gsy2, stronger effect = lower value 0.975 | S. cerevisiae deletion strains, locus YLR262C, strain YPT6 (second series), stronger effect = lower value 1 | S. cerevisiae deletion strains, locus YLR262C, strain YPT6, stronger effect = lower value 1.01 | S. cerevisiae deletion strains, locus YLR268W, strain sec22, stronger effect = lower value 1.05 | S. cerevisiae deletion strains, locus YLR320W, strain mms22, stronger effect = lower value 0.979 | S. cerevisiae deletion strains, locus YLR330W, strain CHS5, stronger effect = lower value 1.02 | S. cerevisiae deletion strains, locus YLR342W, strain FKS1 (second series), stronger effect = lower value 1.04 | S. cerevisiae deletion strains, locus YLR342W, strain FKS1, stronger effect = lower value 0.987 | S. cerevisiae deletion strains, locus YLR357W, strain rsc2, stronger effect = lower value 0.932 | S. cerevisiae deletion strains, locus YLR370C, strain arc18, stronger effect = lower value 0.998 | S. cerevisiae deletion strains, locus YLR371W, strain rom2, stronger effect = lower value 1.02 | S. cerevisiae deletion strains, locus YLR384C, strain iki3, stronger effect = lower value 0.986 | S. cerevisiae deletion strains, locus YLR418C, strain cdc73, stronger effect = lower value 0.976 | S. cerevisiae deletion strains, locus YML016C, strain PPZ1, stronger effect = lower value 1.01 | S. cerevisiae deletion strains, locus YML032C, strain rad52, stronger effect = lower value 0.983 | S. cerevisiae deletion strains, locus YML120C, strain ndi1, stronger effect = lower value 1.01 | S. cerevisiae deletion strains, locus YML124C, strain tub3, stronger effect = lower value 1 | S. cerevisiae deletion strains, locus YMR058W, strain fet3, stronger effect = lower value 0.999 | S. cerevisiae deletion strains, locus YMR078C, strain ctf18, stronger effect = lower value 1 | S. cerevisiae deletion strains, locus YMR125W, strain sto1, stronger effect = lower value 0.955 | S. cerevisiae deletion strains, locus YMR129W, stronger effect = lower value 0.989 | S. cerevisiae deletion strains, locus YMR205C, strain PFK2, stronger effect = lower value 0.96 | S. cerevisiae deletion strains, locus YMR223W, strain ubp8, stronger effect = lower value 1.01 | S. cerevisiae deletion strains, locus YMR231W, strain pep5, stronger effect = lower value 0.993 | S. cerevisiae deletion strains, locus YMR263W, strain SAP30, stronger effect = lower value 1 | S. cerevisiae deletion strains, locus YMR307W, strain GAS1, stronger effect = lower value 1.01 | S. cerevisiae deletion strains, locus YNL067W, strain RPL9B, stronger effect = lower value 1.01 | S. cerevisiae deletion strains, locus YNL071W, strain lat1, stronger effect = lower value 1 | S. cerevisiae deletion strains, locus YNL128W, strain TEP1, stronger effect = lower value 1.02 | S. cerevisiae deletion strains, locus YNL183C, strain NPR1, stronger effect = lower value 0.974 | S. cerevisiae deletion strains, locus YNL209W, strain ssb2, stronger effect = lower value 0.999 | S. cerevisiae deletion strains, locus YNL233W, strain BNI4, stronger effect = lower value 1.01 | S. cerevisiae deletion strains, locus YNL248C, strain rpa49, stronger effect = lower value 1.01 | S. cerevisiae deletion strains, locus YNL250W, strain rad50, stronger effect = lower value 1 | S. cerevisiae deletion strains, locus YNL271C, strain bni1, stronger effect = lower value 1 | S. cerevisiae deletion strains, locus YNL298W, strain CLA4, stronger effect = lower value 1 | S. cerevisiae deletion strains, locus YNL307C, strain MCK1, stronger effect = lower value 1.01 | S. cerevisiae deletion strains, locus YNL322C, strain KRE1 (second series), stronger effect = lower value 0.998 | S. cerevisiae deletion strains, locus YNR049C, strain mso1, stronger effect = lower value 0.995 | S. cerevisiae deletion strains, locus YNR052C, strain pop2, stronger effect = lower value 0.999 | S. cerevisiae deletion strains, locus YOL012C, strain htz1 0.72 | S. cerevisiae deletion strains, locus YOL147C, strain pex11, stronger effect = lower value 1 | S. cerevisiae deletion strains, locus YOR001W, strain rrp6, stronger effect = lower value 0.996 | S. cerevisiae deletion strains, locus YOR061W, strain CKA2, stronger effect = lower value 1 | S. cerevisiae deletion strains, locus YOR069W, strain VPS5, stronger effect = lower value 1.01 | S. cerevisiae deletion strains, locus YOR070C, strain gyp1, stronger effect = lower value 0.997 | S. cerevisiae deletion strains, locus YOR080W, strain dia2, stronger effect = lower value 0.977 | S. cerevisiae deletion strains, locus YOR083W, strain WHI5, stronger effect = lower value 1.02 | S. cerevisiae deletion strains, locus YOR106W, strain vam3, stronger effect = lower value 1.01 | S. cerevisiae deletion strains, locus YOR136W, strain idh2, stronger effect = lower value 1.02 | S. cerevisiae deletion strains, locus YOR144C, strain elg1, stronger effect = lower value 1.01 | S. cerevisiae deletion strains, locus YOR184W, strain ser1, stronger effect = lower value 0.995 | S. cerevisiae deletion strains, locus YOR231W, strain MKK1, stronger effect = lower value 1 | S. cerevisiae deletion strains, locus YOR265W, strain rbl2, stronger effect = lower value 0.987 | S. cerevisiae deletion strains, locus YOR270C, strain vph1, stronger effect = lower value 1.03 | S. cerevisiae deletion strains, locus YOR290C, strain snf2, stronger effect = lower value 0.973 | S. cerevisiae deletion strains, locus YOR316C, strain cot1, stronger effect = lower value 0.997 | S. cerevisiae deletion strains, locus YPL051W, strain arl3, stronger effect = lower value 1.01 | S. cerevisiae deletion strains, locus YPL078C, strain atp4, stronger effect = lower value 1.01 | S. cerevisiae deletion strains, locus YPL106C, strain sse1, stronger effect = lower value 0.953 | S. cerevisiae deletion strains, locus YPL240C, strain hsp82, stronger effect = lower value 0.985 | S. cerevisiae deletion strains, locus YPL241C, strain CIN2, stronger effect = lower value 0.998 | S. cerevisiae deletion strains, locus YPL256C, strain CLN2, stronger effect = lower value 0.983 | S. cerevisiae deletion strains, locus YPR119W, strain clb2, stronger effect = lower value 1 | S. cerevisiae deletion strains, locus YPR141C, strain kar3, stronger effect = lower value 1 | S. cerevisiae deletion strains, locus YPR163C, strain tif3, stronger effect = lower value 1.02 | S. cerevisiae deletion strains, locus YPR167C, strain met16, stronger effect = lower value 1.02 | S. cerevisiae deletion strains, strain wtn01, stronger effect = lower value 1.04 | S. cerevisiae strains, strain wild type, stronger effect = lower value 0.995
